PubChem BioAssay (NCATS)
Where “and” joins values, the source holds several entries; their conditions need not be identical. Identical values can stand only once. Records with an inconclusive call do not appear. Some structures have more than one record in an assay (separate samples or runs), and their calls can disagree. Calls of active or inactive are those of the source. Calls come from the whole dose curve; as a rule, active = well fitted curve in the direction sought with a large enough effect; inconclusive = small, poorly fitted or top-dose-only effect, or another doubt; inactive = no such curve, though single readings can be large; an effect the other way counts as inactive or inconclusive.

Columns and labels:
HaCat [1] = assay: Cytotoxic Profiling of Annotated Libraries Using Quantitative High-Throughput Screening (AID 1296008); conditions: Five cell lines viability, CellTiter-Glo ATP luminescence, 48-72 h; max response: stronger effect = lower value; note: nearly all actives have a fitted effect of over 60% in size
Summary of the method: (§1)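 Compounds were pin-transferred onto cells and incubated 48 or 72 hr at 37 degree Celsius, 95% humidity. CellTiter-Glo was added, plates sat 10 min at room temperature, then ATP-coupled luminescence was imaged as the viability read-out.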

KB-3-1 = assay: as above; conditions: Five cell lines viability, CellTiter-Glo ATP luminescence, 48-72 h; max response: stronger effect = lower value
Summary of the method: as §1

HACAT [2] = assay: qHTS assay to identify novel small-molecules to repurpose for Merkel cell carcinoma treatment (AID 1296009); conditions: MCC and control cell lines, CellTiter-Glo viability, 72 h; at 44.8 µM (top of the series) unless noted; note: nearly all actives have a fitted effect of over 60% in size
Summary of the method: (§2)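 Cells exposed to NPC (8-point) and MIPE (11-point) compound dilutions for 72 hr at 37 degree celsius; viability read by CellTiter-Glo luminescence, normalized to no-cell and DMSO in-plate controls.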

MCC-13 = assay: as above; conditions: MCC and control cell lines, CellTiter-Glo viability, 72 h; series mostly up to 46 µM
Summary of the method: as §2

MCC-26 = assay: as above; conditions: MCC and control cell lines, CellTiter-Glo viability, 72 h; series mostly up to 46 µM
Summary of the method: as §2

MKL-2 = assay: as above; conditions: MCC and control cell lines, CellTiter-Glo viability, 72 h; series mostly up to 46 µM
Summary of the method: as §2

UISO = assay: as above; conditions: MCC and control cell lines, CellTiter-Glo viability, 72 h; series mostly up to 46 µM
Summary of the method: as §2

WaGa = assay: as above; conditions: MCC and control cell lines, CellTiter-Glo viability, 72 h; series mostly up to 46 µM
Summary of the method: as §2

HeLa = assay: Primary qHTS to identify gynecologic anti-cancer compounds using libraries of approved drugs and bioactive compounds (AID 1345084); conditions: Gynecologic cancer cell panel viability, ATPlite luminescence, 48 h; series mostly up to 57.5 µM; note: nearly all actives have a fitted effect of over 55% in size
Summary of the method: (§3)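 Measured: luminescence after ATPlite addition (15 min, RT). Exposure: 48 h, 37 C, 5% CO2.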

JEG-3 = assay: as above; conditions: Gynecologic cancer cell panel viability, ATPlite luminescence, 48 h; series mostly up to 57.5 µM
Summary of the method: as §3

OV90 = assay: as above; conditions: Gynecologic cancer cell panel viability, ATPlite luminescence, 48 h; series mostly up to 57.5 µM
Summary of the method: as §3

MKL-1 = assay: qHTS assay to identify novel small-molecules to repurpose for Merkel cell carcinoma treatment (AID 1296009); conditions: MCC and control cell lines, CellTiter-Glo viability, 72 h; series mostly up to 46 µM; note: nearly all actives have a fitted effect of over 60% in size
Summary of the method: as §2

CASKI = assay: Primary qHTS to identify gynecologic anti-cancer compounds using libraries of approved drugs and bioactive compounds (AID 1345084); conditions: Gynecologic cancer cell panel viability, ATPlite luminescence, 48 h; series mostly up to 57.5 µM; note: nearly all actives have a fitted effect of over 55% in size
Summary of the method: as §3

Es-2 = assay: as above; conditions: Gynecologic cancer cell panel viability, ATPlite luminescence, 48 h; series mostly up to 57.5 µM
Summary of the method: as §3

Hek293T [3] = assay: as above; conditions: Gynecologic cancer cell panel viability, ATPlite luminescence, 48 h, control line for the selectivity index; series mostly up to 57.5 µM
Summary of the method: as §3

C33A = assay: as above; conditions: Gynecologic cancer cell panel viability, ATPlite luminescence, 48 h; series mostly up to 57.5 µM
Summary of the method: as §3

CAOV3 = assay: as above; conditions: Gynecologic cancer cell panel viability, ATPlite luminescence, 48 h; series mostly up to 57.5 µM
Summary of the method: as §3

NIH3T3 [4] = assay: Cytotoxic Profiling of Annotated Libraries Using Quantitative High-Throughput Screening (AID 1296008); conditions: Five cell lines viability, CellTiter-Glo ATP luminescence, 48-72 h; max response: stronger effect = lower value; note: nearly all actives have a fitted effect of over 60% in size
Summary of the method: as §1

HEK293T [5] = assay: qHTS assay to identify novel small-molecules to repurpose for Merkel cell carcinoma treatment (AID 1296009); conditions: MCC and control cell lines, CellTiter-Glo viability, 72 h; at 44.8 µM (top of the series) unless noted; note: nearly all actives have a fitted effect of over 60% in size
Summary of the method: as §2

NIH3T3 [6] = assay: as above; conditions: MCC and control cell lines, CellTiter-Glo viability, 72 h; at 44.8 µM (top of the series) unless noted
Summary of the method: as §2
% is set by controls: 0 for no effect and ±100 for the full control effect; potency is the fitted concentration of half-maximal effect.

CNCC[C@H](Oc1cccc2ccccc12)c1cccs1
active: Potency (MKL-2) 16.8 µM and 18.7 µM | Potency (UISO) 16.6 µM | Potency (OV90) 28.2 µM
inactive: outcome (HaCat [1]) | max response (KB-3-1) -19.6% and -13.2% | outcome (HACAT [2]) | Potency (MCC-13) | Potency (MCC-26) | Potency (WaGa) | Potency (HeLa) | Potency (JEG-3)

CCOC(=O)[C@H](CCc1ccccc1)N[C@H]1CCc2ccccc2N(CC(=O)O)C1=O
inactive: outcome (HaCat [1]) | max response (KB-3-1) 4.39% | outcome (HACAT [2]) | Potency (MCC-13) | Potency (MCC-26) | Potency (MKL-1) | Potency (UISO) | Potency (WaGa) | Potency (CASKI) | Potency (Es-2) | Potency (Hek293T [3]) | Potency (JEG-3) | Potency (OV90)

C1CCC(C(CC2CCCCN2)C2CCCCC2)CC1 (stereo not given)
16.8 µM (active) and inactive: Potency (UISO)
active: Potency (MKL-1) 6.68 µM | Potency (MKL-2) 2.37 µM and 18.7 µM | Potency (WaGa) 21.1 µM | Potency (C33A) 31.6 µM | Potency (CAOV3) 6.31 µM | Potency (CASKI) 20 µM | Potency (Es-2) 28.2 µM | Potency (OV90) 25.1 µM
inactive: Potency (MCC-13)

O[C@@H](CNC[C@H](O)[C@H]1CCc2cc(F)ccc2O1)[C@@H]1CCc2cc(F)ccc2O1
inactive: Potency (MCC-13) | Potency (MCC-26) | Potency (WaGa) | Potency (HeLa) | Potency (Hek293T [3]) | Potency (JEG-3)
active: Potency (KB-3-1) 20.9 µM | Potency (MKL-2) 26.4 µM | Potency (UISO) 23.7 µM

CNC(=O)c1cc(Oc2ccc(NC(=O)Nc3ccc(Cl)c(C(F)(F)F)c3)cc2)ccn1
active: Potency (KB-3-1) 14.8 µM and 6.51 µM | Potency (NIH3T3 [4]) 23.5 µM | Potency (WaGa) 23.7 µM
inactive: max response (HaCat [1]) -11.7% and -12.9% | Potency (MCC-13) | Potency (MCC-26) | Potency (CAOV3) | Potency (CASKI) | Potency (Es-2) | Potency (JEG-3) | Potency (OV90)

CCCCOc1ccc(CC(=O)NO)cc1
inactive: max response (KB-3-1) -6.89% | outcome (KB-3-1) | max response (NIH3T3 [4]) -7.85% | Potency (MCC-13) | Potency (CAOV3) | Potency (CASKI) | Potency (HeLa) | Potency (Hek293T [3]) | Potency (OV90)
active: Potency (NIH3T3 [4]) 23.7 µM | Potency (UISO) 16.8 µM

CC(C)(C#N)c1cc(Cn2cncn2)cc(C(C)(C)C#N)c1
inactive: Potency (MCC-13) | Potency (MKL-1) | Potency (MKL-2) | Potency (UISO) | Potency (WaGa) | Potency (C33A) | Potency (CAOV3) | Potency (CASKI) | Potency (Es-2) | Potency (Hek293T [3]) | Potency (JEG-3) | Potency (OV90)

O=C(O)c1cccnc1
inactive: max response (HaCat [1]) -6.32% | max response (KB-3-1) 23.8% and 4.59% | max response (NIH3T3 [4]) -0.396% and 0.818% | Potency (MCC-13) | Potency (MKL-1) | Potency (MKL-2) | Potency (UISO) | Potency (WaGa) | Potency (C33A) | Potency (CAOV3) | Potency (CASKI) | Potency (Es-2) | Potency (HeLa) | Potency (Hek293T [3]) | Potency (JEG-3) | Potency (OV90)

COc1cc([C@@H]2c3cc4c(cc3[C@H](O)[C@H]3COC(=O)[C@H]23)OCO4)cc(OC)c1OC
47.3 nM (active) and inactive: Potency (WaGa)
active: Potency (KB-3-1) 32.6 nM and 0.8 nM | Potency (MCC-13) 94.4 nM and 2.6 nM | Potency (MKL-2) 0.0132 µM | Potency (OV90) 0.355 µM
inactive: outcome (HaCat [1]) | outcome (HACAT [2]) | Potency (MKL-1) | Potency (CAOV3)

Nc1ccc(S(=O)(=O)Nc2ccccn2)cc1
inactive: outcome (HACAT [2]) | outcome (HEK293T [5]) | Potency (MCC-13) | Potency (MCC-26) | Potency (MKL-1) | Potency (MKL-2) | outcome (NIH3T3 [6]) | Potency (UISO) | Potency (WaGa) | Potency (C33A) | Potency (CAOV3) | Potency (CASKI) | Potency (Es-2) | Potency (HeLa) | Potency (Hek293T [3]) | Potency (JEG-3) | Potency (OV90)

COC(=O)Nc1nc2ccc(S(=O)c3ccccc3)cc2[nH]1 (stereo not given)
inactive: outcome (HaCat [1]) | outcome (HACAT [2]) | Potency (MCC-26) | Potency (CAOV3)
active: Potency (NIH3T3 [4]) 1.06 µM | Potency (Es-2) 3.55 µM
